Screening data deposited in PubChem BioAssay by several laboratories.
A selection: hits, their analogues and other compounds. The true share with any hit is near 3.4%.
SMARCA2 activ: increases SMARCA2 function in MMTV reporter cells. activation, % at 9.1 µM. hit rate 1% among 370,000. MG213 cells, MMTV-luciferase reporter, dexamethasone, overnight; in the data active = activation above about 7.8%
HSP90 refold inh: inhibitors of HSP90 luciferase refolding in rabbit reticulocyte lysate. luciferase refolding luminescence, 3 h. inhibition, % at 5.6 µM. hit rate 0.91% among 290,000. AID 1789;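 active = inhibition above the screen-wide mean plus 3 SD, computed separately per campaign, cut at about 16% in these data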;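 also: inhibitors lower the luminescence because luciferase stays unfolded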
FXN GAA850 act: increases GAA850 frataxin promoter reporter activity | HEK293 lucGAA850 FXN promoter luciferase reporter, 24 h; percent of 10 µM SAHA response | hit rate 0.56% among 360,000 | activation, % at 6 µM;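 active = activation above the average of all compounds screened plus 3 SD, cutoff fixed separately per campaign, cut at about 7.5% in these data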
AI-2 QS modul: modulators of Vibrio harveyi AI-2 quorum sensing system; Vibrio harveyi JMH597 AI-2 luminescence/OD600 ratio, 9 h; active compounds read low; strain lacks LuxN and CqsS sensors; 0 = neutral-control median; AID 2094; activity change, % at 7.5 µM; hit rate 0.4% among 300,000; in the data active = activity change below about -75%, passing the limit was not always enough;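 also: luminescence divided by OD600 gain over 9 h not by final OD600 alone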
HSF1 inh: HSF1 inhibition. NIH3T3-HGL HSE-luciferase, MG132-induced, luminescence 8 h; active compounds read low. activity change, negative = inhibition, % at 7.5 µM (by protocol). hit rate 0.77% among 300,000. AID 2098;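 active = more than half of replicate wells show activity change below -50%, luminescence cut by over half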;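 also: luciferase reports HSF-1 transcriptional activity via heat shock element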
PG9 Ab binder: binds the HIV-1 gp120 antibody PG9; TR-FRET gp120-PG9 antibody binding; inhibition, % at 6.7 µM; hit rate 0.43% among 360,000; in the data active = inhibition above about 8.5%
Hits are given with their value; 0 = inactive; - = no result shown.

SMILES | SMARCA2 activ | HSP90 refold inh | FXN GAA850 act | AI-2 QS modul | HSF1 inh | PG9 Ab binder
COCCNC(=O)C(OC(=O)c1cccs1)c1ccccc1 (stereo unspecified) | 0 | 0 | 0 | 0 | -55 | 0
COc1ccccc1CNC(=O)N1CCN(c2ccccc2C)CC1 | 0 | 0 | 0 | 0 | -72 | 0
O=C(NCCn1ccc2ccccc21)C1CCCCC1 | 0 | 0 | 0 | 0 | 0 | 0
CCOc1ccc(-n2c(COc3ccccc3)nnc2SCC(=O)Nc2ccc3c(c2)OCCO3)cc1 | 0 | - | - | - | - | -
CCOC(=O)C1CCN(c2c(NCc3ccc(C(=O)Nc4ccc(C)cc4)cc3)c(=O)c2=O)CC1 | 0 | 0 | 0 | 0 | -69 | 0
CC1Oc2ccccc2N(CC(=O)NCc2ccccc2)C1=O (stereo unspecified) | 0 | 0 | 0 | 0 | -88 | 0
CCN(CC)CCCN(C(=O)c1ccco1)c1nc(-c2ccc(C)cc2)cs1 | 0 | 0 | 0 | 0 | -69 | 0
COc1ccccc1NC(=O)C(=O)c1cn(CC(=O)N2CCCC2)c2ccccc12 | 0 | 0 | 0 | 0 | 0 | 0
CCCC(=O)Nc1nc(-c2ccc3c(c2)OCCO3)cs1 | 0 | 0 | 0 | - | - | 0
O=C(C1CCC(CNS(=O)(=O)c2cccc3cccnc23)CC1)N1CCCC1 (stereo unspecified) | 0 | 0 | 0 | 0 | -86 | 0
Cc1ccccc1S(=O)(=O)N1CCCc2nc(-c3ccccc3)ccc21 | 0 | - | - | - | - | 0
COc1ccc(/C=N/NC(=O)c2ccncc2)cc1CN1CCOCC1 | 0 | 0 | 0 | 0 | 0 | 0
NNc1nc(-c2ccccc2)c2cc(Br)ccc2n1 | 0 | 0 | 0 | 0 | 0 | 0
O=C(NC1CCCC1)C1C(c2ccc(C(F)(F)F)cc2)=Nc2ccccc2N1C(=O)c1cc2ccccc2[nH]1 (stereo unspecified) | 0 | - | - | - | - | 0
O=C(NC1CCCCN(Cc2cccc(Cl)c2)C1=O)c1cccc2nsnc12 (stereo unspecified) | 0 | - | - | - | - | -
Cc1ccc(SCC(=O)Nc2ccc(N3CCN(c4ccccc4)CC3)c(F)c2)cc1 | 0 | 0 | 0 | 0 | 0 | 0
COCc1cc(C)c2c(N)c(C#N)sc2n1 | 7.9 | 0 | 0 | 0 | 0 | 0
COc1ccc(N2C(=O)N3[C@H](c4ccc(Br)cc4)[C@@H]4C(=O)N(C(C)(C)C)C(=O)[C@@H]4[C@]3(Cc3ccccc3)C2=O)cc1 | 0 | 0 | 0 | 0 | 0 | 0
Cc1ccc(CN2CCN(Cc3cccc(OCCO)c3)CC2CCO)o1 (stereo unspecified) | 0 | 0 | 0 | 0 | -86 | 0
CCOc1ccc(OCc2ccc(C(=O)NN)o2)cc1 | 0 | 16 | 0 | 0 | 0 | 0
COCc1cc(N2CCN(C(=O)OC(C)(C)C)C[C@H]2C)ccc1N1CCN(Cc2ccccc2)[C@H](C)C1 | 0 | - | - | - | - | 0
C=CCn1c(SCc2ccc(F)cc2)nc2c1c(=O)[nH]c(=O)n2C | 0 | 0 | 23 | 0 | 0 | 0
Cc1ccc(Sc2ncccc2C(=O)O)c(C)c1 | 0 | 0 | 0 | -88 | 0 | 0
Clc1ccc(-c2nc3ncccn3c2Cl)cc1 | - | 0 | 13 | 0 | 0 | -
CC(C)CNC(=O)OCc1cn(Cc2cccc(F)c2)nn1 | 0 | - | - | - | - | -
SMILES | SMARCA2 activ | HSP90 refold inh | FXN GAA850 act | AI-2 QS modul | HSF1 inh | PG9 Ab binder
COC(=O)[C@]12C[C@H](CC(=O)N3CCN(C(=O)c4ccco4)CC3)C(=O)N(CCc3ccc(OC)c(OC)c3)C1=C[C@H](C(C)(C)C)O[C@@H]2C | 0 | - | - | - | - | -
COc1ccccc1-n1ccnc(SCC(=O)NCc2ccccc2)c1=O | 0 | - | 0 | 0 | -55 | 0
Cc1ccccc1Nc1n[nH]c(=S)s1 | 0 | - | 0 | - | - | 0
S=C1Cc2ccccc2N1 | 0 | 0 | 0 | 0 | -77 | 0
COC(=O)C1=C(C)NC(=S)NC1c1ccc(Br)cc1 (stereo unspecified) | 0 | - | - | - | - | 0
ClC(Cl)c1nnc(-c2ccccc2)c(-c2c[nH]c3ccccc23)n1 | 0 | 0 | 0 | -77 | 0 | 0
O=S(=O)(N1CCCCC1)N1CCN(c2ccc(F)cc2)CC1 | 0 | 0 | 0 | 0 | -71 | 0
Cc1ccc(C(=O)N2CCCC(Nc3ccc(F)cc3)C2)cc1C (stereo unspecified) | 0 | 0 | 0 | 0 | -70.6 | 0
COc1ccc(S(=O)(=O)CCC(=O)Nc2cc(C)ccc2OC)cc1 | 0 | 0 | 0 | 0 | -66 | 0
Cc1ccc(C)c(C(=O)NC2CC(C)(C)NC(C)(C)C2)c1 | 0 | 0 | 0 | 0 | 0 | 0
COc1ccccc1C(=O)N1CCC2CCN(C(=O)OC(C)(C)C)C2C1 (stereo unspecified) | 0 | - | - | - | - | 0
